Source: article PMC4336329 (PLoS ONE, 2015)
The whole screen tested about 310,000 compounds, of which about 14,000 (4.5%) showed an effect of 50% or more. The effect is printed as a negative number. What follows is part of a selection rich in strong results, with near analogues and random picks from the rest.

Target: human ether-à-go-go-related gene (hERG) potassium channel (human, UniProt Q12809)
Assay: primary screen, population patch clamp on CHO cells stably expressing hERG; higher = less effect of the substance
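Further: peak tail current of the secondary pulse compared with the same well before compound.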

Chain of human ether-à-go-go-related gene (hERG) potassium channel (Q12809 whole entry, looked up): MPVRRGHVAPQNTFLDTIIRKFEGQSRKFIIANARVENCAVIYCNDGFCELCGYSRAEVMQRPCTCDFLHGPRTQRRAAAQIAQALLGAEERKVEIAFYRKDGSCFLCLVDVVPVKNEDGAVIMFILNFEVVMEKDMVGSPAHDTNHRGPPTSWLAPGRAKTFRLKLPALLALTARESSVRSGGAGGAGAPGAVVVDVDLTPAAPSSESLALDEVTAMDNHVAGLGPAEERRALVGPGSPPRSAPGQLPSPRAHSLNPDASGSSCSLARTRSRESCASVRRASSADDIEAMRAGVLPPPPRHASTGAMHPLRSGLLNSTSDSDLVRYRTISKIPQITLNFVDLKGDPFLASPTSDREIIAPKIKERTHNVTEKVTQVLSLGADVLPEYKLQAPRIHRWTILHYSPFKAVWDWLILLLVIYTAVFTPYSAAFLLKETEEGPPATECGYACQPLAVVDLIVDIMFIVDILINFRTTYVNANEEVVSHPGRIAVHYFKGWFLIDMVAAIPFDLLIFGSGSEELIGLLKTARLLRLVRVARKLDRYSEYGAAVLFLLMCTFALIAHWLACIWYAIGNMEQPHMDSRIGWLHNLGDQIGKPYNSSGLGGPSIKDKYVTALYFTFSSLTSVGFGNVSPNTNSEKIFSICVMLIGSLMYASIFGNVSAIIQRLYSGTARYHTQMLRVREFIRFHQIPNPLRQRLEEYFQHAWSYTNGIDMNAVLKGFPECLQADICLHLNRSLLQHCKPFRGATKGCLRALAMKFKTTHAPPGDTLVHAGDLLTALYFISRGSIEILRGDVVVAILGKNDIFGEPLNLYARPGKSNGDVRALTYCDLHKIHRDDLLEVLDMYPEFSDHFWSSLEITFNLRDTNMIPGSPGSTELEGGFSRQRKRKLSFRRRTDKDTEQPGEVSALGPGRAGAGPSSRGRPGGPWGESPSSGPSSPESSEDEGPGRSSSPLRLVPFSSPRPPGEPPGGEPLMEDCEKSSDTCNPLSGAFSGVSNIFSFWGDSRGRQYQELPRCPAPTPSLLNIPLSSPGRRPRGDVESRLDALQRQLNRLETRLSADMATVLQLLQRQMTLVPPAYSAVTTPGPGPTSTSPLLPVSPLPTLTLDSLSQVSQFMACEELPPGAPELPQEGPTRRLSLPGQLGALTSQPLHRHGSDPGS

| Compound | hERG current change (%, negative = inhibition) at 10uM [%] |
| --- | --- |
| COc1ccccc1NC(=O)Cn1c(CN2CCCCC2)nc2ccccc2c1=O | -43.7 |
| Nc1cc(N)nc(SCC(=O)c2ccc3c(c2)NC(=O)CO3)n1 | 8.41 |
| COc1ccc(C2Nc3ccccc3NC3=C2C(=O)CC(C)(C)C3)cc1O (stereo not drawn) | 19 |
| CCS(=O)(=O)N1N=C(c2cccc(NS(C)(=O)=O)c2)CC1c1ccc(C)cc1 (stereo not drawn) | -73.9 |
| C=CCn1c2ccccc2c2nnc(SC(CC)C(=O)Nc3nc(C)c(C(=O)OCC)s3)nc21 (stereo not drawn) | -43.9 |
| OCCCn1c(C2CCCN2c2nc(-c3ccc(F)cc3)cs2)nc2cc(C(F)(F)F)ccc21 (stereo not drawn) | -21 |
| Cl.O.O=c1c2ccccc2nc2n1CC/C2=C/N1CCN(c2cccc(C(F)(F)F)c2)CC1 | -28 |
| O=C(Nc1ccccc1)c1ccc(S(=O)(=O)NCc2ccco2)cc1 | -11.6 |
| Cc1ccc(-c2c(C(=O)N(C)Cc3ccccc3)oc(=O)c3ccccc23)cc1 | -52.5 |
| Cc1cc(NCc2ccccn2)n2nc(C)c(-c3ccc(Cl)cc3)c2n1 | 14.2 |
| COc1cccc2sc(N(CCCN(C)C)C(=O)c3ccc(S(=O)(=O)N4CCc5ccccc5C4)cc3)nc12.Cl | 3.58 |
| CC(=O)c1ccc(NC(=O)C2C3C=CC(C3=C(c3ccccc3)c3ccccc3)C2C(=O)O)cc1 (stereo not drawn) | 2.53 |
| O=C(NCCNc1ccccc1[N+](=O)[O-])c1cc(F)c(F)cc1Cl | -52.1 |
| Cc1sc(NC(=S)NC(=O)c2ccccc2)c(C#N)c1C | 0.195 |
| CCCCNC(=O)NS(=O)(=O)c1cnccc1Sc1ccc(Cl)cc1 | 12.1 |
| Cc1nn(C)c(Oc2ccccc2)c1CCNC(=O)CCl | 35.6 |
| Cc1oc(-c2cccs2)nc1CN1CCN(CC(C)C)C(CCO)C1 (stereo not drawn) | 5.96 |
| Cc1cc(C)n2cc(CSc3nncn3C)nc2n1 | 17.2 |
| O=C(Nc1cccnc1)c1cc(-c2ccc(Br)cc2)nc2ccccc12 | -2.53 |
| O=C(O)c1cccc(Oc2ncnc3sc4c(c23)CCCC4)c1 | 34.5 |
| COc1ccc(N(C(=O)Cn2nnc(-c3ccccc3F)n2)C(C(=O)NCC2CCCO2)c2ccc(Cl)cc2)cc1 (stereo not drawn) | 22.6 |

| Compound | hERG current change (%, negative = inhibition) at 10uM [%] |
| --- | --- |
| O=C(Nc1ccnn1C1CCN(C/C=C/c2ccc(F)cc2)CC1)C1CCCC1 | -76.2 |
| NNC(=O)CSc1nc(-c2ccccc2)cn1-c1ccccc1 | -0.037 |
| CC1CCC(C(C)C)C(OC(=O)C[n+]2cc(-c3ccc(Cl)cc3)n3c2CCC3)C1.[Cl-] (stereo not drawn) | -77.1 |
| Cc1cc(-c2nn(-c3ccccc3F)cc2CN2CCN(c3ccncc3)CC2)c(C)s1 | -94.3 |
| COCCNC(=O)CSc1nc2ccc(N3CCOCC3)cc2c(=O)n1Cc1ccc(OC)cc1 | -22.4 |
| COCCn1c(-c2ccc(F)cc2)nc2cccnc21 | 12.1 |
| Cc1ccccc1-n1ncc2c1CC(C)(C)CC2NC(=O)CCC1=NNC(=O)CC1 (stereo not drawn) | -75.9 |
| CCOC(=O)N1CCN(Cc2nc3ccc([N+](=O)[O-])cc3c(=O)n2-c2ccccc2F)CC1 | -69.9 |
| O=c1cc(CO)oc(C(Nc2ccccn2)c2ccccc2F)c1O (stereo not drawn) | 17.5 |
| Cc1sc2nc(CN3CCCC3)nc(N3CCN(S(=O)(=O)c4cccs4)CC3)c2c1C | -70.7 |
| COc1ccc(-c2nn(-c3ccccc3C)cc2CNCc2cccnc2)cc1F | -38.3 |
| Cc1cc(/C=C2/C(=N)N3C(=NC2=O)SN=C3S(C)(=O)=O)c(C)n1-c1ccc(F)cc1 | 47.6 |
| CCCCn1c(=N)n(CC(O)c2ccccc2)c2ccccc21.Cl (stereo not drawn) | -64.9 |
| O=C(COc1ccc2c3c(c(=O)oc2c1)CCC3)Nc1ccc(CCO)cc1 | 21.2 |
| COCc1ccc(C(=O)NC2CC(C)(C)Cc3c2cnn3-c2ccc(OC)cc2)o1 (stereo not drawn) | -29.3 |
| CCOc1ccc2[nH]c3c(NCCN(C)C)ncnc3c2c1 | -19 |
| COc1ccccc1C(=O)C1CCCN(Cc2ccc(Oc3ncccn3)cc2)C1 (stereo not drawn) | -40.6 |
| O=C(COc1ccc(Cl)cc1)NCCSCc1cccc(Cl)c1 | -13.5 |
| CCOC(=O)C1(CCOC)CCN(Cc2cc3ccccc3s2)CC1 | -22.5 |
| CC(=O)c1c(C)[nH]c(C(=O)OCc2nc3ccsc3c(=O)[nH]2)c1C | -13.6 |
| O=C(CSc1nnc(-c2cccnc2)n1CCc1ccccc1)NCc1ccccc1 | -10.9 |
